Results as given in PubChem BioAssay (EPA / NIEHS).
Inconclusive results are not listed. Active and inactive are the calls of the source. How the source made its calls, unless noted: active means hit-call score of the fitted dose curve at least 0.9, where 1 is the maximum; inconclusive means response in the unintended direction; inactive means score below 0.9.

What was measured:
[1] = ATG_NF_kB_CIS: Attagene CIS-FACTORIAL HepG2 Assay for human Nuclear Factor Kappa B (NF-kB) (AID 2282991; active means hit-call score of the fitted dose curve at least 0.9, where 1 is the maximum; inactive means score below 0.9); settings: HepG2 Attagene cis-factorial NF-kB reporter mRNA; actives raise or lower the signal
Method in brief: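 HepG2, transient multi-reporter transfection, cis promoter elements (endogenous TFs). 24 h exposure. Total RNA → RT → PCR → 6-FAM label → HpaI → CE. Gain/loss vs DMSO.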

[2] = ATG_NRF2_ARE_CIS: Attagene CIS-FACTORIAL HepG2 Assay for human Nuclear Factor Erythroid 2 Related Factor 2 (NFR2) response to Antioxidant Response Elements (ARE) (AID 2282992; active means hit-call score of the fitted dose curve at least 0.9, where 1 is the maximum; inactive means score below 0.9;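 on AC50: reporter mRNA level measured by RT-PCR and capillary electrophoresis fluorescence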); settings: HepG2 Attagene ARE/NRF2 reporter, transcription factor activity; actives raise or lower the signal
Method in brief: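 Fluorescence intensity of reporter-specific cDNA fragments, separated by capillary electrophoresis, reflects mRNA induction in transfected HepG2 cells at 24 h. Activity is fitted bidirectionally, DMSO serving as baseline.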

[3] = ATG_Oct_MLP_CIS: Attagene CIS-FACTORIAL HepG2 Assay for human Octamer-Binding Transcription Factor (Oct) (AID 2282993; active means hit-call score of the fitted dose curve at least 0.9, where 1 is the maximum; inactive means score below 0.9); settings: HepG2 Attagene cis-factorial Oct reporter, mRNA; actives raise or lower the signal
Method in brief: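 After 24 h compound exposure, transfected HepG2 cells were lysed for total RNA; reporter-specific cDNA was PCR-amplified, fluorescently labelled and sized by capillary electrophoresis. Bidirectional curve fitting used DMSO as baseline.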

[4] = molecular target: Cellular tumor antigen p53 (Homo sapiens) (UniProt P04637); assay: ATG_p53_CIS: Attagene CIS-FACTORIAL HepG2 Assay for human p53 Transcription Factor (AID 2282994; active means hit-call score of the fitted dose curve at least 0.9, where 1 is the maximum; inactive means score below 0.9); settings: HepG2 p53 cis-element reporter, Attagene mRNA; actives raise or lower the signal
Cellular tumor antigen p53 (Homo sapiens), sequence (P04637 whole entry, looked up): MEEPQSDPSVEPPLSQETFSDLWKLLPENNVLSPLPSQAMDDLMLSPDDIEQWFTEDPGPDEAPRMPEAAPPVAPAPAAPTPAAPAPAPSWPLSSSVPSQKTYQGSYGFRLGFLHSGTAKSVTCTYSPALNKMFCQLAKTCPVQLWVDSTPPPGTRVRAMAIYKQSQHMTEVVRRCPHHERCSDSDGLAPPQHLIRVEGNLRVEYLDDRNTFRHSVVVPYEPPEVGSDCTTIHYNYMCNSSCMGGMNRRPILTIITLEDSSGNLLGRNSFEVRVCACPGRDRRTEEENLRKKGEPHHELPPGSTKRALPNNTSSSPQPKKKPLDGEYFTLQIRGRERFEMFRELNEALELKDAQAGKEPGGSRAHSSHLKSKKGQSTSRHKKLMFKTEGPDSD
Method in brief: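 Transiently transfected HepG2 (multiple cis reporter transcription units); exposure 24 h; reporter RNA via RT-PCR, 6-FAM extension, 2 h HpaI digest at 37 C, CE detection; DMSO baseline.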

[5] = molecular target: human Peroxisome Proliferator-activated Receptor delta (PPARd), PPARD (gene 5467) (UniProt Q03181); assay: ATG_PPARd_TRANS: Attagene TRANS-FACTORIAL HepG2 Assay for human Peroxisome Proliferator-activated Receptor delta (PPARd) (AID 2283002)
human Peroxisome Proliferator-activated Receptor delta (PPARd), PPARD (gene 5467), sequence (Q03181 whole entry, looked up, the tested form may be a part): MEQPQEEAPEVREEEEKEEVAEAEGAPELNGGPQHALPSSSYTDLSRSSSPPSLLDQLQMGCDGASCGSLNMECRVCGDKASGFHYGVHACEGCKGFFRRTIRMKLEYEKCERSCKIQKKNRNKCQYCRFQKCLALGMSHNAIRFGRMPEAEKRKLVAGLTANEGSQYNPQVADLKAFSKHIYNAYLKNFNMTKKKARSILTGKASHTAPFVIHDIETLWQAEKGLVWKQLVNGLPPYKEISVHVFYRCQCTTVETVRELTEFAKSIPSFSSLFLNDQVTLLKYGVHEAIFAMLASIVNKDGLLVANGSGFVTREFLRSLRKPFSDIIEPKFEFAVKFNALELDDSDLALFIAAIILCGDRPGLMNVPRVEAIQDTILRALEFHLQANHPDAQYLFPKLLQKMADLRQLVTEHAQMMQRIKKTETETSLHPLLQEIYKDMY
Method in brief: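 Measured quantity: GAL4-UAS reporter transcript induction in HepG2 after 24 h chemical dosing, with NR-Gal4 chimeras supplied by transient transfection. Detection by RT-PCR and capillary electrophoresis; upward fit against DMSO.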

[6] = molecular target: Peroxisome proliferator-activated receptor gamma (Homo sapiens) (UniProt P37231); assay: ATG_PPARg_TRANS: Attagene TRANS-FACTORIAL HepG2 Assay for human Peroxisome Proliferator-activated Receptor-gamma (PPARg) (AID 2283007)
Peroxisome proliferator-activated receptor gamma (Homo sapiens), sequence (P37231 whole entry, looked up): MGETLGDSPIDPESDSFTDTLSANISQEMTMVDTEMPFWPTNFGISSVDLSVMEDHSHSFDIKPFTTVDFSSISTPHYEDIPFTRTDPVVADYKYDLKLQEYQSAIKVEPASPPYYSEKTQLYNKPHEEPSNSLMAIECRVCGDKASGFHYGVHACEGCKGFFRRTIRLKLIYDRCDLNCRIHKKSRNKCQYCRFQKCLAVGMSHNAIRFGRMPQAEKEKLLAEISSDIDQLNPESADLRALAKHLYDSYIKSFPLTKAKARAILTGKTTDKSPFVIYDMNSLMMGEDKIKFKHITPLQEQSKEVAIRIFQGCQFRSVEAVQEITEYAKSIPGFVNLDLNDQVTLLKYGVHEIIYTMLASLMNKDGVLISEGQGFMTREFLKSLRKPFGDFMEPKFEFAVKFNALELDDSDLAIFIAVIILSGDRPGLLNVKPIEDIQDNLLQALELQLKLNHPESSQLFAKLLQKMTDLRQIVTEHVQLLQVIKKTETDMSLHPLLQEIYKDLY
Method in brief: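 Multiplexed reporter transcription units in HepG2, 24 h dosing, reporter transcripts quantified by fluorescent RT-PCR and capillary electrophoresis. Increase over DMSO scored.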

[7] = molecular target: Retinoic acid receptor RXR-alpha (Homo sapiens) (UniProt P19793); assay: ATG_RXRa_TRANS: Attagene TRANS-FACTORIAL HepG2 Assay for human Retinoid X Receptor alpha (RXRa) (AID 2283012)
Retinoic acid receptor RXR-alpha (Homo sapiens), sequence (P19793 whole entry, looked up, the tested form may be a part): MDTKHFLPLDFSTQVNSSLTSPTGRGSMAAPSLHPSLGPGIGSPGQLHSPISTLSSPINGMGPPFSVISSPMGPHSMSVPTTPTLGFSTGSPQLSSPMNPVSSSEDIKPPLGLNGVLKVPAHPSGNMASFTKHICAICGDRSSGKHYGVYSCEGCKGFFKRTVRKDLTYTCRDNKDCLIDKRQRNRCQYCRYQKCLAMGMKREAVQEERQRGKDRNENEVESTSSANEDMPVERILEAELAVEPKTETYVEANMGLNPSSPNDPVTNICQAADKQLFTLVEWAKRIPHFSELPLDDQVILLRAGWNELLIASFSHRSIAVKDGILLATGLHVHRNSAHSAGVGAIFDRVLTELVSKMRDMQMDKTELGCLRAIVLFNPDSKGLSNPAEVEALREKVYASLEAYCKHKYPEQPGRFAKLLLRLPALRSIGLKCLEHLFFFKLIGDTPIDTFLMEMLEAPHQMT
Method in brief: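 Measures exogenous chimeric NR-GAL4 activity in transfected HepG2 liver cells after 24 h of dosing. Induced reporter mRNA was detected by RT-PCR with capillary electrophoresis, and gain of signal was analysed against DMSO.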

[8] = molecular target: human Peroxisome Proliferator-activated Receptor alpha (PPARa), PPARA (gene 5465) (UniProt Q07869); assay: ATG_PPARa_TRANS: Attagene TRANS-FACTORIAL HepG2 Assay for human Peroxisome Proliferator-activated Receptor alpha (PPARa) (AID 2283001)
Method in brief: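 Cells (HepG2) are transfected with multiple reporter transcription units, exposed to chemical for 24 h, then total RNA is reverse-transcribed and amplified. Labelled products are quantified by capillary electrophoresis; induction is referenced to DMSO.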

[9] = molecular target: human Retinoic Acid Receptor beta (RARb), RARB (gene 5915) (UniProt P10826); assay: ATG_RARb_TRANS: Attagene TRANS-FACTORIAL HepG2 Assay for human Retinoic Acid Receptor beta (AID 2283004)
human Retinoic Acid Receptor beta (RARb), RARB (gene 5915), sequence (P10826 whole entry, looked up, the tested form may be a part): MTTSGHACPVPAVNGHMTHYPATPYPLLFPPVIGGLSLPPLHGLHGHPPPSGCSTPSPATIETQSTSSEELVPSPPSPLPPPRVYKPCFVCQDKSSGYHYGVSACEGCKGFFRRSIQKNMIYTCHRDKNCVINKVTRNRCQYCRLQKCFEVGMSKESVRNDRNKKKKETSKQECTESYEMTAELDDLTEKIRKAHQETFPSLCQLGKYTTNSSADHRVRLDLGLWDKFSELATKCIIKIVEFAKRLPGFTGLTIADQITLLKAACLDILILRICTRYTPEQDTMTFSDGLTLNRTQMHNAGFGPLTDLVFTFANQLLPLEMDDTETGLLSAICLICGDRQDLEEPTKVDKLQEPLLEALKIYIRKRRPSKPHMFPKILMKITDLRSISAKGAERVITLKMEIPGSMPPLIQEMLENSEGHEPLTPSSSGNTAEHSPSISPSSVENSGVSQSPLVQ
Method in brief: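 HepG2, transient MRTU transfection, NR–Gal4 chimera, 24 h treatment; RT-PCR plus CE fluorescence detection of reporter mRNA; gain of signal vs DMSO.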

[10] = molecular target: human Retinoic Acid Receptor gamma (RARg), RARG (gene 5916) (UniProt P13631); assay: ATG_RARg_TRANS: Attagene TRANS-FACTORIAL HepG2 Assay for human Retinoic Acid Receptor gamma (RARg) (AID 2283009)
human Retinoic Acid Receptor gamma (RARg), RARG (gene 5916), sequence (P13631 whole entry, looked up, the tested form may be a part): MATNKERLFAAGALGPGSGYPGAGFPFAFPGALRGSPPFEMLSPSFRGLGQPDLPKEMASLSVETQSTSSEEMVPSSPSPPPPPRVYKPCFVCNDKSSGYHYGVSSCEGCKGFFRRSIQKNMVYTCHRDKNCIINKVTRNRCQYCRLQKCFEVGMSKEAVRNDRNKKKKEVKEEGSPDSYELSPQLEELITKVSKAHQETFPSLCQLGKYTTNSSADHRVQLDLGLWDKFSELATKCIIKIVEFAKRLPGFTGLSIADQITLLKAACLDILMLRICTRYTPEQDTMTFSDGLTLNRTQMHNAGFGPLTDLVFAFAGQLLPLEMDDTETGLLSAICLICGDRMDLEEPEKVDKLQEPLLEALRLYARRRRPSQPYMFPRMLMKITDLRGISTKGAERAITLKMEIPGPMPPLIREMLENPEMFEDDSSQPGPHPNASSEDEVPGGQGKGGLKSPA
Method in brief: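 TRANS format measured activity of exogenous NR-GAL4 fusion (RARg) in transfected HepG2 liver cells after 24 h dosing. Induced reporter RNA was detected by RT-PCR/capillary electrophoresis fluorescence, analysed in the positive direction against DMSO.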

[11] = molecular target: human RAR-related Orphan Receptor beta (RORb), RORB (gene 6096) (UniProt Q92753); assay: ATG_RORb_TRANS: Attagene TRANS-FACTORIAL HepG2 Assay for human RAR-related Orphan Receptor beta (RORb) (AID 2283010)
human RAR-related Orphan Receptor beta (RORb), RORB (gene 6096), sequence (Q92753 whole entry, looked up, the tested form may be a part): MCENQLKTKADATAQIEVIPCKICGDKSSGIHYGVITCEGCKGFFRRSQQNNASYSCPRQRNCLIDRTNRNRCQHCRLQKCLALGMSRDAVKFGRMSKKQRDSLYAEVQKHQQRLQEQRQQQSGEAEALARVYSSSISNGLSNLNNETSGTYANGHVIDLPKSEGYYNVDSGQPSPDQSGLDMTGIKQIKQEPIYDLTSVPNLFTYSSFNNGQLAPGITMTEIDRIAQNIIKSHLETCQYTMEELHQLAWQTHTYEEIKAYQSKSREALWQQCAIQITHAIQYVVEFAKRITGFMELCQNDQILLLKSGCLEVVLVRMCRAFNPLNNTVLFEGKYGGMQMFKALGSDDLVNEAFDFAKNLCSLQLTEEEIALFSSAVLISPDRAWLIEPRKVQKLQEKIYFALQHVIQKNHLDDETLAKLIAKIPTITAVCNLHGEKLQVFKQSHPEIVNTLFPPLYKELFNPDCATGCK
Method in brief: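 Transfect HepG2 with multiple GAL4-UAS reporter transcription units; dose chemicals for 24 h; isolate RNA, reverse-transcribe and PCR-amplify reporter sequences; label, digest and resolve fragments by capillary electrophoresis; fit increases relative to DMSO.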

[12] = molecular target: Nuclear receptor subfamily 1 group I member 2 (Homo sapiens) (UniProt O75469); assay: ATG_PXR_TRANS: Attagene TRANS-FACTORIAL HepG2 Assay for human Pregnane X Receptor (PXR) (AID 2283008)
Nuclear receptor subfamily 1 group I member 2 (Homo sapiens), sequence (O75469 whole entry, looked up, the tested form may be a part): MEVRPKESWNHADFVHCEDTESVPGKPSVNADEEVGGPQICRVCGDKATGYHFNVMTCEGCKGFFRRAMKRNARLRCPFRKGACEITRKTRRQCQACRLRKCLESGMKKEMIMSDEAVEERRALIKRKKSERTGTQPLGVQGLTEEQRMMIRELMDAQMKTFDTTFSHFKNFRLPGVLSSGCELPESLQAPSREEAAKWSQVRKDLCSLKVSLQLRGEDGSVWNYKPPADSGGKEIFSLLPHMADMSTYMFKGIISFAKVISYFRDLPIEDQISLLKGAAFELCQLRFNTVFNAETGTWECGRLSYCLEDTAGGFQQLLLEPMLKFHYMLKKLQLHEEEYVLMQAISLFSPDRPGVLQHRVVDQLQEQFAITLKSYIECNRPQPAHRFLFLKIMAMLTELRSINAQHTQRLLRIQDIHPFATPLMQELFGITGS
Method in brief: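 Transient HepG2 transfectants carrying multiplexed reporter transcription units; PXR activity read through a Gal4 chimera. 24 h exposure. RT-PCR/CE fluorescence; upward curve fit referenced to DMSO.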

[13] = molecular target: Retinoic acid receptor alpha (Homo sapiens) (UniProt P10276); assay: ATG_RARa_TRANS: Attagene TRANS-FACTORIAL HepG2 Assay for human Retinoic Acid Receptor alpha (RARa) (AID 2283005)
Retinoic acid receptor alpha (Homo sapiens), sequence (P10276 whole entry, looked up, the tested form may be a part): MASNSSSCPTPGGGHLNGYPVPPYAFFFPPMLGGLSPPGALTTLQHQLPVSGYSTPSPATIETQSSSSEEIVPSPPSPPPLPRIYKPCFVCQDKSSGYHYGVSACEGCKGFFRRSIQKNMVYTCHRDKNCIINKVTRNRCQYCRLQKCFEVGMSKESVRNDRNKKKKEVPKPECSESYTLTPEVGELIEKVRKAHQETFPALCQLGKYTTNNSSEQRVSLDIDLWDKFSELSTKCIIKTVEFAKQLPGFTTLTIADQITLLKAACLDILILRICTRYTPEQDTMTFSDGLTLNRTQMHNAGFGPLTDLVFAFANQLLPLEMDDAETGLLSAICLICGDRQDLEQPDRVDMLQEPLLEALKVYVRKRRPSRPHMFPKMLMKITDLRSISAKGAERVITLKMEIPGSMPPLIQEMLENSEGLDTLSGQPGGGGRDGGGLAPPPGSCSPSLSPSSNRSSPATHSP
Method in brief: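 HepG2 cells transiently transfected with multiple reporter units expressing chimeric RARα-GAL4 fusion, with GAL4-UAS-driven reporters. After 24 h compound exposure, reporter mRNA induction quantified by RT-PCR and capillary electrophoresis with fluorescent labeling; gain-of-signal fitted relative to DMSO control.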

[14] = molecular target: human RAR-related Orphan Receptor gamma (RORg), RORC (gene 6097) (UniProt P51449); assay: ATG_RORg_TRANS: Attagene TRANS-FACTORIAL HepG2 Assay for human RAR-related Orphan Receptor gamma (RORg) (AID 2283011)
human RAR-related Orphan Receptor gamma (RORg), RORC (gene 6097), sequence (P51449 whole entry, looked up, the tested form may be a part): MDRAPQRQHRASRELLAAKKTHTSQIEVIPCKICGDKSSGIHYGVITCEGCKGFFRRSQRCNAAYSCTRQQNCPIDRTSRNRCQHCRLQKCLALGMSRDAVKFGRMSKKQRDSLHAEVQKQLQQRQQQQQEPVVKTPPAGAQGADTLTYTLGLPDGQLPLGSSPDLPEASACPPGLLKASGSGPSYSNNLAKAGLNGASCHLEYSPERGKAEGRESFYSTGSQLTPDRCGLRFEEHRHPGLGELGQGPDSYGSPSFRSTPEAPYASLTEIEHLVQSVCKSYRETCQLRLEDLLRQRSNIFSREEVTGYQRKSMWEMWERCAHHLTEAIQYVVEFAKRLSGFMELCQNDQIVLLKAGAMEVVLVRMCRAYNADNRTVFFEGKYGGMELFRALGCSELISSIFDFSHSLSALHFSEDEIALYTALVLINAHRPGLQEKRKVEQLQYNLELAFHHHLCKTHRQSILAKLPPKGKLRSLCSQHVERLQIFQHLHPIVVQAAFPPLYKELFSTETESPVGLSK
Method in brief: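 Activity is scored as increase in GAL4-UAS reporter mRNA over DMSO, detected by fluorescent RT-PCR and capillary electrophoresis in HepG2 cells transiently expressing a RORg-Gal4 chimera, 24 h after dosing.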

Measured: AC50

CCC(=O)C=Cc1ccc(OC)cc1
active: [1] 100 µM | [2] 27.1 µM | [6] 24.6 µM
inactive: [3] | [4] | [5] | [7]

FC1(F)C=CC(F)(F)C1(F)F
inactive: [1] | [2] | [3] | [4] | [9] | [6] | [12]

C=CCOCC(CO)(CO)CO
not listed: [8] | [11] | [12] | [14]
inactive: all other assays above

Nc1cc(Cl)c(-c2cc(Cl)c(N)cc2Cl)cc1Cl
inactive: [1] | [4] | [5] | [11] | [7]
active: [2] 12.5 µM | [3] 11.1 µM | [6] 14.5 µM | [12] 4.7 µM

c1ccc2c(c1)CCC2
inactive: [1] | [2] | [3] | [4] | [8] | [10] | [14] | [7]
